# Values joined by “and” are separate entries in the source; they are usually repeats but may differ in a detail not shown here. Equal entries are not always repeated. Compounds without any hit were thinned out: in the full panel of roughly 83,000, 20% have a hit.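 How to read the values: 0–100, growth inhibition (40 = 60% inhibited); 0, no net growth; -100 to 0, cell death (-40 = 40% of starting cells died; -100 = all dead).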 Values without a mark were called inactive. Active and inactive are the calls of the source. Rule for the calls: active = growth percent below 10; inactive = the rest.
# Test system: LOX IMVI melanoma
# Assay: NCI-60 one-dose screen, 48 h (100 = growth as untreated, 0 = no growth, -100 = all killed)
# Details: 10 µM unless noted
row,SMILES,growth
1,C[N+]1=C(/C=C\C=C\c2ccccc2)C(C)(C)c2ccccc21,12.6%
2,O=C(/C=C/C12c3ccccc3C(c3ccccc31)C1C(=O)NC(=O)C12)c1ccncc1 (stereo not drawn),-10.7% (active)
3,CC(=O)c1nn(-c2ccccc2)/c(=N/N=Cc2cn(-c3ccccc3)nc2-c2cc3ccccc3oc2=O)s1,98.9%
4,CN1CCN(Cc2ccc(NC(=O)c3cccc(C#Cc4c(N)ncc5ccc(F)cc45)c3)cc2C(F)(F)F)CC1,-97.9% (active)
5,CCN(C(=O)N1CCN(c2cc3c(cc2F)c(=O)c(C(=O)O)cn3C2CC2)CC1)c1nc(-c2ccccc2)cs1,-11.1% (active)
6,COc1ccc(-c2ccccc2)cc1-c1c(Nc2cc(Cl)cc(Cl)c2O)c(=O)c1=O,7.28% (active)
7,COc1cc(CO)cc2cc3ccccc3nc12,100%
8,N=C(N)c1ccc(-c2ccc(-c3ccc(Cl)c(Cl)c3)s2)cc1,-71.3% (active)
9,Cc1c(C(=O)OCCCCOC(=O)c2c(C)n(C)c3scc[n+]23)[n+]2ccsc2n1C,102%
10,COc1ccc(/C(C)=C(\c2ccc(OCCN3CCOCC3)cc2)c2ccc(OC(=O)C3CCCCC3)cc2)cc1,102%
11,CCOc1ccccc1NC(=O)c1cc2ccccc2cc1O,51.1%
12,O=S(=O)(Nc1ccc(F)cc1)c1ccc(-c2cnc(C3CC3)o2)cc1,51.5%
13,CN(C)c1ccc2nc3ccc(=O)cc-3sc2c1,5.56% (active) and 5.52% (active)
14,COc1cc(F)c(/C=C/c2cc(/C=C/c3cc(OC)c(OC)cc3F)n(-c3cc(F)cc(F)c3)n2)cc1OC,18.6%
15,Clc1ccc(CNc2ccc3nc(CCC4CCCCC4)[nH]c3c2)cc1,72%
16,FC(F)(F)Sc1ccc(/C=C/c2cc(/C=C/c3ccc(SC(F)(F)F)cc3)n(-c3ccccc3)n2)cc1,97.1%
17,CC(=O)N1N=C(c2ccc(Nc3nc(Nc4ccc(F)cc4)nc(Nc4ccc(F)cc4)n3)cc2)CC1c1ccccc1 (stereo not drawn),103%

row,SMILES,growth
1,Nc1ccccc1SC(CC(=O)c1ccccc1)c1ccc([N+](=O)[O-])cc1 (stereo not drawn),41.7% and 45.5%
2,Cc1ccc(/C=C/c2c(C(=O)/C=C/c3ccccc3)c(C)nc3ccccc23)cc1,-79.4% (active)
3,COc1ccc(/C=C(\C#N)c2cc3ccccc3[nH]2)cc1,30.3%
4,Cc1ccc(Cl)cc1N1CCN(C(=O)[C@@H]2C[C@@H]2c2ccc(F)cc2)CC1,97.6%
5,COc1ccc(/C=C2/C(=O)N=C3N2NC(c2ccccc2)=CN3c2ccccc2)cc1,87.8%
6,COc1ccc2nc3cc(Cl)ccc3c(NCCCNCCC(C)O)c2c1 (stereo not drawn),-68% (active)
7,C=CCOc1ccc(/C=C2\SC(=S)N(CCc3ccc(O)cc3)C2=O)cc1,-71.2% (active)
8,O=C1N=c2ccccc2=C1c1sc(=S)n(C2CC(=O)N(c3ccc(Cl)cc3)C2=O)c1O (stereo not drawn),89.5%
9,COc1c(O)c(O)cc2c3c(oc12)CC(c1ccc2c(c1)OCO2)CC3=O (stereo not drawn),25.3%
10,O=C(c1cccc(Br)c1)N1CCN(c2ccnc3cc(Cl)ccc23)CC1,102%
11,Cc1ccc(S(=O)(=O)OC[C@@]2(C)CC[C@]3(C)CC[C@]4(C)C(=C3C2)C=C[C@@H]2[C@@]3(C)CCCNC(C)(C)[C@@H]3CC[C@]24C)cc1,-99.2% (active)
12,Oc1ccccc1C=Nc1ccc(N2CCN(c3ccccc3)CC2)cc1,98.5%
13,NCCOCCOc1ccccc1,102%
14,COc1ccc(/C=C/C(=O)c2cc3c(N)c(C(=O)Nc4ccccc4)sc3nc2C)cc1,2.65% (active)
15,COc1ccc(/C(C)=C(\c2ccc(OCCN3CCCCCC3)cc2)c2ccc(OC(=O)C3CCCCC3)cc2)cc1,-93.5% (active)
16,N=c1c2c(-c3ccccc3)c(-c3ccccc3)oc2ncn1NC(=O)c1cccnc1,95%
17,O=C(Nc1cc(C(F)(F)F)cc(C(F)(F)F)c1)c1cc(Cl)ccc1O,-62.1% (active) and -58.6% (active)

# Test system: SK-MEL-28 melanoma
# Assay: as above
# Details: 10 µM unless noted
row,SMILES,growth
1,C[N+]1=C(/C=C\C=C\c2ccccc2)C(C)(C)c2ccccc21,-35.5% (active)
2,O=C(/C=C/C12c3ccccc3C(c3ccccc31)C1C(=O)NC(=O)C12)c1ccncc1 (stereo not drawn),24.7%
3,CN1CCN(Cc2ccc(NC(=O)c3nc4ccc5[nH]ncc5c4c4c3CCCC4)cc2C(F)(F)F)CC1,-85.8% (active)
4,CC(=O)c1nn(-c2ccccc2)/c(=N/N=Cc2cn(-c3ccccc3)nc2-c2cc3ccccc3oc2=O)s1,111%
5,CN1CCN(Cc2ccc(NC(=O)c3cccc(C#Cc4c(N)ncc5ccc(F)cc45)c3)cc2C(F)(F)F)CC1,-90.2% (active)
6,CCN(C(=O)N1CCN(c2cc3c(cc2F)c(=O)c(C(=O)O)cn3C2CC2)CC1)c1nc(-c2ccccc2)cs1,41.8%
7,COc1ccc(-c2ccccc2)cc1-c1c(Nc2cc(Cl)cc(Cl)c2O)c(=O)c1=O,20%
8,COc1cc(CO)cc2cc3ccccc3nc12,113%
9,N=C(N)c1ccc(-c2ccc(-c3ccc(Cl)c(Cl)c3)s2)cc1,107%
10,Cc1c(C(=O)OCCCCOC(=O)c2c(C)n(C)c3scc[n+]23)[n+]2ccsc2n1C,104%
11,COc1ccc(/C(C)=C(\c2ccc(OCCN3CCOCC3)cc2)c2ccc(OC(=O)C3CCCCC3)cc2)cc1,106%
12,CCOc1ccccc1NC(=O)c1cc2ccccc2cc1O,87.7%
13,O=S(=O)(Nc1ccc(F)cc1)c1ccc(-c2cnc(C3CC3)o2)cc1,56.2%
14,CN(C)c1ccc2nc3ccc(=O)cc-3sc2c1,77.6% and 63%
15,COC(=O)N/N=C/c1c[n+]([O-])c2ccccc2[n+]1[O-],105%
16,COc1cc(F)c(/C=C/c2cc(/C=C/c3cc(OC)c(OC)cc3F)n(-c3cc(F)cc(F)c3)n2)cc1OC,-28.1% (active)
17,Clc1ccc(CNc2ccc3nc(CCC4CCCCC4)[nH]c3c2)cc1,42%
18,FC(F)(F)Sc1ccc(/C=C/c2cc(/C=C/c3ccc(SC(F)(F)F)cc3)n(-c3ccccc3)n2)cc1,109%
19,CC(=O)N1N=C(c2ccc(Nc3nc(Nc4ccc(F)cc4)nc(Nc4ccc(F)cc4)n3)cc2)CC1c1ccccc1 (stereo not drawn),97.5%
20,COC1/C=C/OC2(C)Oc3c(C)c(O)c4c(O)c(c(C=NOC(c5ccccc5)c5ccccc5)c(O)c4c3C2=O)NC(=O)/C(C)=C/C=C/C(C)C(O)C(C)C(O)C(C)C(OC(C)=O)C1C (stereo not drawn),-7.28% (active)

row,SMILES,growth
1,Nc1ccccc1SC(CC(=O)c1ccccc1)c1ccc([N+](=O)[O-])cc1 (stereo not drawn),94.4% and 99.6%
2,Cc1ccc(/C=C/c2c(C(=O)/C=C/c3ccccc3)c(C)nc3ccccc23)cc1,24.3%
3,COc1ccc(/C=C(\C#N)c2cc3ccccc3[nH]2)cc1,49.5%
4,Cc1ccc(Cl)cc1N1CCN(C(=O)[C@@H]2C[C@@H]2c2ccc(F)cc2)CC1,103%
5,COc1ccc(/C=C2/C(=O)N=C3N2NC(c2ccccc2)=CN3c2ccccc2)cc1,108%
6,COc1ccc2nc3cc(Cl)ccc3c(NCCCNCCC(C)O)c2c1 (stereo not drawn),-59.3% (active)
7,COc1ccc(-c2nc(Cl)c3c(C)nn(-c4ccc(F)cc4)c3n2)cc1,110%
8,C=CCOc1ccc(/C=C2\SC(=S)N(CCc3ccc(O)cc3)C2=O)cc1,110%
9,O=C1N=c2ccccc2=C1c1sc(=S)n(C2CC(=O)N(c3ccc(Cl)cc3)C2=O)c1O (stereo not drawn),109%
10,COc1c(O)c(O)cc2c3c(oc12)CC(c1ccc2c(c1)OCO2)CC3=O (stereo not drawn),47%
11,O=C(c1cccc(Br)c1)N1CCN(c2ccnc3cc(Cl)ccc23)CC1,95.7%
12,Cc1ccc(S(=O)(=O)OC[C@@]2(C)CC[C@]3(C)CC[C@]4(C)C(=C3C2)C=C[C@@H]2[C@@]3(C)CCCNC(C)(C)[C@@H]3CC[C@]24C)cc1,96.7%
13,Oc1ccccc1C=Nc1ccc(N2CCN(c3ccccc3)CC2)cc1,109%
14,Fc1ccc(NC(c2ccc(F)cc2)C2CCN(CCCCc3ccccc3)CC2)cc1 (stereo not drawn),60.1%
15,NCCOCCOc1ccccc1,107%
16,COc1ccc(/C=C/C(=O)c2cc3c(N)c(C(=O)Nc4ccccc4)sc3nc2C)cc1,52%
17,COc1ccc(/C(C)=C(\c2ccc(OCCN3CCCCCC3)cc2)c2ccc(OC(=O)C3CCCCC3)cc2)cc1,-84.5% (active)
18,N=c1c2c(-c3ccccc3)c(-c3ccccc3)oc2ncn1NC(=O)c1cccnc1,119%
19,O=C(Nc1cc(C(F)(F)F)cc(C(F)(F)F)c1)c1cc(Cl)ccc1O,-33.4% (active) and -22.4% (active)

# From PubChem BioAssay (NCI)
